Cruzain Triton – cruzain (T. cruzi) inhibition with detergent; P25779; purified cruzain, Z-FR-AMC fluorescence, 0.01% Triton; Potency, µM, for the others: max response, negative = inhibition, hits mostly inhibitors; 200,000 compounds, 0.43% hits;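 also: plate controls were neutral wells for no effect and buffer without enzyme for full effect; nearly all actives have a fitted effect of over 40% in size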
Target sequence (P25779 123-467 limits assumed): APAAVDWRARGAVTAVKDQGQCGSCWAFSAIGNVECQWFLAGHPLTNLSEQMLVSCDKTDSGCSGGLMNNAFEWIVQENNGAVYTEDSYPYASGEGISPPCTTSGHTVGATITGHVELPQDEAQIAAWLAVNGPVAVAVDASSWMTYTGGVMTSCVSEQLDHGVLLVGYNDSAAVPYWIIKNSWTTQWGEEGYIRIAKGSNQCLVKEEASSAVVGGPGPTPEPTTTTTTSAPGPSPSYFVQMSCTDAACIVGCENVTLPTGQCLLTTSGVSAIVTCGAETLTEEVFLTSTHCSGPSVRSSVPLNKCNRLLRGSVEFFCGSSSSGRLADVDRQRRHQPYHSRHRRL
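Cruzain (1.5 nM) preincubated 15 min at RT with compound in 100 mM sodium acetate pH 5.5, 5 mM DTT, 0.01% Triton X-100. Reaction started with 2 uM Z-FR-AMC; AMC fluorescence (ex 360/em 450 nm) change over 60 s gave rate.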
Cruzain inh noDet – cruzain (T. cruzi) inhibition without detergent. P25779. purified cruzain, Z-FR-AMC fluorescence, no detergent. Potency, µM, for the others: max response, negative = inhibition, hits mostly inhibitors. 200,000 compounds, 2.3% hits. AID 1476;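 also: plate controls were enzyme without inhibitor for no effect and buffer without enzyme for full effect; nearly all actives have a fitted effect of over 40% in size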
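Detergent-free condition (0.00005% Triton X-100) in acetate buffer pH 5.5 with DTT. 1.5 nM enzyme and compound were pre-mixed 15 min, then 2 uM Z-FR-AMC substrate added; reaction progress from fluorescence change between first and third reads (60 s).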
Papain inh – blocks papain protease activity, flagging nonselective cruzain hits; shares compounds with Cruzain Triton; purified papain, Z-FR-AMC fluorescence cleavage; Potency, µM, inactives show max response, negative = inhibition, actives largely listed as inhibitors; 410 compounds, 41% hits; AID 2161;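 also: 0% = no-compound wells and -100% = no-enzyme wells; nearly all actives have a fitted effect of over 35% in size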
Target sequence (P00784 whole entry, looked up): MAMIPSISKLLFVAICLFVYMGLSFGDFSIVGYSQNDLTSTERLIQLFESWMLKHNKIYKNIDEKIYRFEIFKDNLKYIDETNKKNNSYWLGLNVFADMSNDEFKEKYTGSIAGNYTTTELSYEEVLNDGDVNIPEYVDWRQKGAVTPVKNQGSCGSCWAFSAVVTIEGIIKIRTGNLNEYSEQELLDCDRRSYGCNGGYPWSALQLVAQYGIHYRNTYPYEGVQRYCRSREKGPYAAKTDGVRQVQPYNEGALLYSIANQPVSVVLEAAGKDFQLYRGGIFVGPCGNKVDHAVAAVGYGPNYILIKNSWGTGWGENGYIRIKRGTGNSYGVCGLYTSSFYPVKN
Starred values were filed as active, the others as inactive; ? = inconclusive; · = no result given. Most compounds without a hit are left out; they make up all but 2.5% or so of the library. Calls follow the shape of the dose curve; as a rule, active = well fitted curve in the direction sought with a large enough effect; inconclusive = small, poorly fitted or top-dose-only effect, or another doubt; inactive = no such curve, though single readings can be large; an effect the other way counts as inactive or inconclusive. Potency is read from the fitted curve at half-maximal effect.

SMILES	Cruzain Triton	Cruzain inh noDet	Papain inh
O=C(Nc1ccc(-c2cn3ccccc3n2)cc1)c1ccco1	-8%	-6%	·
CC1=C(c2ccc(Cl)cc2)S(=O)(=O)N=C1N1CCN(c2cccc(C)c2)C(C)C1 (configuration not stated)	-12%	29%	·
c1ccc(Nc2cc(-c3ccoc3)ncn2)cc1	-1%	-10%	·
Cc1cccc(-c2nc(SCCCOc3ccc(Cl)c(C)c3)n3[nH]c(=O)cc3n2)c1	3%	-9%	·
CCOC(=O)C1=C(C)NC(=S)NC1c1ccc(-c2ccc(Cl)cc2)o1 (configuration not stated)	-4%	?	·
Cc1ccc(S(=O)(=O)/N=C2/C=C(C3C(=O)CC(C)(C)CC3=O)C(=O)c3ccccc32)cc1	-6%	-16%	·
Cc1ccc(C)c(-c2ccc(C(=O)O)o2)c1	8%	4%	·
Cc1c(O)c(CN2CCCC2)cc2c3c(c(=O)oc12)CCC3	-20%	?	·
COc1ccc(NC(=O)CCc2nc3c(C)nn(-c4ccc(C)cc4)c3n(C)c2=O)c(OC)c1	3%	0%	·
CCN1CCc2nc(NC(=O)C(c3ccccc3)c3ccccc3)sc2C1	0%	-7%	·
O=C(Nc1ccc(-n2nncc2-c2ccccc2)cc1)c1ccccc1	·	·	5%
O=C(CNc1ccccc1)N/N=C/c1ccc([N+](=O)[O-])cc1	-4%	-1%	·
COc1ccccc1NC(=O)c1sc(NC(=O)c2ccco2)c(C#N)c1C	-2%	-5%	·
CC(CC(=O)O)(CC(=O)O)c1ccccc1	2%	-2%	·
CCOc1ccccc1NC(=O)c1c(NCc2ccc(C)o2)sc2c1CCCCC2	-7%	-12%	·
CCCC1(c2ccccc2)NC(=O)N(CC(=O)Nc2sc(-c3ccccc3)cc2C(=O)OCC)C1=O (configuration not stated)	1%	7.9µM*	·
CC(=C/c1ccccc1)/C=N/Nc1nc(N2CCCCC2)nc(N2CCCCC2)n1	-4%	-10%	·
Cc1cccc(C2=NN(c3ccccc3)[C@@H](C(=O)N3CCOC3=O)[C@@H]2c2ccccc2)c1	-2%	?	·
CCOc1ccc(C(=O)OCc2cc(=O)n3nc(C4CCCCC4)sc3n2)cc1	-1%	-7%	·
C=CC(C)(C)c1[nH]c2ccccc2c1C1=C(O)C(=O)C(c2c[nH]c3c(CC=C(C)C)cccc23)=C(O)C1=O	32µM*	?	4.5µM*
Cc1cc(C)c(NC(=O)COC(=O)/C=C/c2cccc(C(F)(F)F)c2)c(C)c1	-6%	0%	·
Clc1ccccc1CNCCCSc1nnnn1-c1ccccc1	-1%	-8%	·
S=C(NC1CCCCC1)N(CCc1nc2ccccc2[nH]1)C1CCCC1	13µM*	11%	7%
COCC(=O)N1CCCc2ccccc21	8%	-10%	·
COc1cc(-c2nnc(-c3cccs3)o2)cc(OC)c1OC	-1%	-1%	·
SMILES	Cruzain Triton	Cruzain inh noDet	Papain inh
COc1cccc(Cn2c(CNC(=O)CCc3ccccc3)nc3cccnc32)c1	-2%	-1%	·
CCN(CC)CCC[C@H](C)Nc1c2ccc(Cl)cc2nc2ccc(OC)cc12	-4%	-6%	·
COc1nc(Oc2ccc(C(=O)O)cc2)nc(Oc2ccc(C(=O)O)cc2)n1	5%	-7%	·
Cc1nc(CNS(=O)(=O)c2ccc3ccccc3c2)cs1	2%	-3%	·
CCOC(=O)c1oc2ccccc2c1NC(=O)COc1cccc(OC)c1	6%	0%	·
Cc1c(NC(=O)C(C)OC(=O)c2cccs2)c(=O)n(-c2ccccc2)n1C (configuration not stated)	-1%	-7%	·
Cn1c(=O)c(-c2ccccc2)nn2c3ccccc3nc12	2%	-19%	·
CCN(CC)c1nc(C#N)nc(N2CCOCC2)n1	·	·	1µM*
CCOC(=O)c1sc(N2C(=O)c3oc4cc(C)c(C)cc4c(=O)c3C2c2ccc(C)cc2)nc1C (configuration not stated)	-2%	12%	·
COc1ccccc1N1CCN(C(=O)CN(c2ccccc2OC)S(=O)(=O)c2ccccc2)CC1	3%	?	8%
Cc1ccc(NC(=O)Cn2c(-c3nonc3N)nc3ccccc32)cc1C	7.1µM*	4µM*	·
CC(C)(C)c1ccc(-c2nc(SCC(=O)Nc3ccc(Cl)cc3)[nH]c(=O)c2C#N)cc1	16µM*	-7%	10µM*
CCOC(=O)c1c(NC(=O)C2=C(C)NC(=S)NC2c2ccc(F)cc2F)sc(C)c1C (configuration not stated)	-4%	?	·
COc1ccc(C(=O)Nc2nc3c(s2)CCc2cc(OC)ccc2-3)cc1	-14%	-73%	·
C[C@@]12CC[C@@H]3[C@@H](CC[C@H]4C[C@@H](O)CC[C@]43C)[C@H]1CC[C@@H]2c1cc(C(F)(F)F)n[nH]1	-1%	-2%	·
Cc1cc(C(F)(F)F)nn1CC(=O)Nc1cccnc1	1%	-6%	·
COc1ccc2nc(SCC(=O)N3CCCCCC3)c(C#N)cc2c1	-4%	-2%	·
O=C(/C=C/c1ccccc1)NC(=S)NNC(=O)Cc1cccs1	6%	?	·
Cn1nc(-c2ccc(Cl)cc2)nc2c(=O)n(C)c(=O)nc1-2	1.6µM*	1.6µM*	-20%
c1ccc2c(CSc3nnc(-c4ccncc4)o3)cccc2c1	-9%	20%	·
CCOC(=O)Nc1nc(-c2ccccc2)c(C)s1	4%	2%	·
O=C(/C=C/c1ccco1)N/C(=C\c1ccccc1)C(=O)NCCc1nc2ccccc2[nH]1	-18%	-18%	·
O=C(NCc1ccccc1)C(=O)Nc1c2c(nn1-c1ccccc1)CSC2	-2%	?	·
Cc1cccc(C(=O)NC(=O)Nc2ccc(-n3nc(C(F)(F)F)cc3C(F)(F)F)cc2)c1	-2%	-11%	·
COc1cc2ccccc2cc1C(=O)Nc1ccc2oc(-c3ccc(Cl)cc3)nc2c1	0%	-1%	·
SMILES	Cruzain Triton	Cruzain inh noDet	Papain inh
O=C(CSc1nc2ccccc2s1)NCCOc1ccccc1	-5%	0%	·
COc1ccc(-c2nnc(SCCOc3ccccc3C)o2)cc1OC	-2%	10%	·
COc1ccccc1N1CCN(C(=O)c2cc3c(=O)n(Cc4ccco4)ccc3nc2C)CC1	-2%	?	·
CCCC1(C(=O)OC)C=C2C(=C(C)C(=O)C2C)CN1 (configuration not stated)	2%	-5%	·
C[C@@]1(C(NC(=O)Cc2ccccc2)c2ccc(-c3ccccc3)cc2)C[C@H]1C1CCCCC1 (some centres not stated)	4%	3%	·
Cc1cccc(OCCn2c(CCNC(=O)C3CCCCC3)nc3ccccc32)c1	·	·	-1%
COc1cc(OC)c2c(-c3cccc(-c4ccc(OC)c(F)c4)c3)cc(=O)oc2c1	0%	32µM*	·
O=C(COc1ccc(-c2nnco2)cc1)NCc1ccccc1Cl	-4%	18%	·
COC(=O)N1CCC[C@@]2(CCN(C(=O)Nc3ccccc3)C2)C1	5%	-5%	·
Cc1ccc(C2=N/C(=C\N3CCCCC3)C(=O)O2)cc1	-9%	-9%	·
CCC(C)NC(=O)Cn1c(=O)n(Cc2ccc(C(=O)NCc3ccc(C)cc3)cc2)c(=O)c2ccccc21 (configuration not stated)	-1%	1%	·
O=c1c2ccccc2[nH]c(=S)n1CCc1ccccc1	2%	?	·
Cc1cccn2c(=O)c3cc(C(=O)NCCc4ccccc4)c(=N)n(CCCn4ccnc4)c3nc12	0%	?	·
COc1ccc(CCNC(=O)c2ccc3c(c2)CCN3S(=O)(=O)c2ccc(C)cc2)cc1	1%	-6%	·
CCSc1nnc(NC(=O)/C=C/c2ccc3c(c2)OCO3)s1	16µM*	16µM*	7%
COc1ccc(/C=C2\CCCC3C2=NN(C(=O)CSc2ncn[nH]2)C3c2ccc(OC)cc2)cc1 (configuration not stated)	-5%	?	·

Screening data from PubChem.
